Screens deposited in PubChem BioAssay by National Center for Advancing Translational Sciences (NCATS).
An excerpt weighted towards active compounds, which were near 11% of everything screened.
JMJD2E inh = qHTS Assay for Inhibitors of Human Jumonji Domain Containing 2E (JMJD2E) | Lysine-specific demethylase 4E (Homo sapiens), B2RXH2 | JMJD2E catalytic domain, FDH-coupled NADH fluorescence (FDH is formaldehyde dehydrogenase) | Potency, µM (doses to about 57.1 µM), for the others: at the top dose activity change, negative = inhibition, usual class: inhibitors | 230,000 tested, 1.6% active | AID 2147, 2009;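 also: potency is read from the fitted curve at half-maximal effect; 0% = wells with enzyme and -100% = buffer wells without enzyme; nearly all actives have a fitted effect of over 50% in size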
ALDH1A1 inh = qHTS Assay for Inhibitors of Aldehyde Dehydrogenase 1 (ALDH1A1); Aldehyde dehydrogenase 1A1 (Homo sapiens), P00352; Purified ALDH1A1, NADH fluorescence, propionaldehyde substrate; Potency, µM (doses to about 75.3 µM), for inactives: top-dose activity, negative = inhibition, actives largely listed as inhibitors; 220,000 tested, 7.3% active;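 also: potency is read from the fitted curve at half-maximal effect; plate controls were no enzyme wells and a reference inhibitor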
HPGD inh = qHTS Assay for Inhibitors of HPGD (15-Hydroxyprostaglandin Dehydrogenase); 150,000 tested, 4.3% active; purified HPGD, NADH fluorescence kinetic, PGE2 substrate; Potency, µM, for inactives: at the top dose activity change, negative = inhibition, actives largely listed as inhibitors; 15-hydroxyprostaglandin dehydrogenase [NAD(+)] (Homo sapiens), P15428; AID 894, 2007; also: potency is read from the fitted curve at half-maximal effect
Target sequence (P15428 whole entry, looked up): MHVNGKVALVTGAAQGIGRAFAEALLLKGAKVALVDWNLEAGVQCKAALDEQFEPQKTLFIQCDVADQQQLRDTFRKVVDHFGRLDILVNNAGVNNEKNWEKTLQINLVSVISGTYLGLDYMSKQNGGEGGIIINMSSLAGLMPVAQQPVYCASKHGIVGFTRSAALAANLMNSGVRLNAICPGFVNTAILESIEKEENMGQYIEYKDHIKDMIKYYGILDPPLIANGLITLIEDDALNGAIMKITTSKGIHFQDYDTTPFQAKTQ
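20 nM HPGD preincubated 15 min at room temperature with compound in 50 mM Tris-HCl pH 8, 0.01% Tween 20. Started with 1 mM NAD+ and 30 uM prostaglandin E2; NADH fluorescence (360/450 nm) read 5 times over 30-s intervals, last minus first.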
PNC assembly inh = High Content Assay for Compounds that inhibit the Assembly of the Perinucleolar Compartment | PC3M PTB-GFP, PNC prevalence imaging, 16 h; stronger effect = lower value | activity change (PNC), negative = inhibition, % at 10 µM | 140,000 tested, 3.1% active | AID 2417, 2010;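 active = readout at or below -70, meaning at least 70% loss of cells showing the perinucleolar compartment, a nuclear body marking cancer cells; inconclusive = readout between -30 and a set limit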;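 also: plate controls were DMSO wells for no effect and camptothecin positive control wells for full effect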
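Compounds are pinned in duplicate onto adhered PC3M cells stably expressing GFP-tagged PTB and incubated 16 h at 37 C. Cells are then fixed, nuclei stained with Hoechst, and PNC-positive cells counted.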
* marks the source's active call; other numbers are inactive results; ? = inconclusive; nt = not tested or not shown. Unless noted, calls follow the shape of the dose curve; as a rule, active = well fitted inhibition curve with a large enough effect (not every such curve was filed as active); inconclusive = small, poorly fitted or top-dose-only effect, or another doubt; inactive = no such curve, though single readings can be large or run the other way. Unless noted, % is scaled to controls: 0 for no effect and ±100 for the full control effect.

SMILES | JMJD2E inh | ALDH1A1 inh | HPGD inh | PNC assembly inh
O=C(O)c1ccccc1-c1oc2cc(O)ccc2c(=O)c1Oc1ccccc1 | ? | 20µM* | ? | nt
N#Cc1ccc(CN2CCC3(CC2)CCN(C(=O)c2ccncc2)CC3)cc1 | nt | -1% | 2% | nt
CC(=O)c1c(C)[nH]c(C(=O)OCC(=O)Nc2cc(S(=O)(=O)N3CCCC3)ccc2Cl)c1C | 6% | 9% | -9% | -108*
N#CCCn1cc(/C=N/O)c(-c2ccc(F)cc2)n1 | 1% | 19% | -4% | 9
Cc1ccc(S(=O)(=O)N(C)C)cc1NC(=O)CCc1c[nH]c2ccccc12 | 3% | 4.5µM* | nt | nt
CS(=O)(=O)N(Cc1ccccc1)c1ccc(C(=O)NCC2CCCO2)cc1 (centres undefined) | 0% | 8% | -25% | 25
COc1ccc(CN(C(=S)Nc2ccccc2)C2CC(=O)N(c3ccc(Cl)cc3)C2=O)cc1 (centres undefined) | -8% | 7.1µM* | -12% | 26
COc1ccc(Nc2ccc3nnc(-c4ccc(Br)cc4)n3n2)cc1 | 14% | 11% | 0% | -8
c1ccc(Cn2nnnc2C(c2ccccc2)N2CCN(c3nc4ccccc4s3)CC2)cc1 (centres undefined) | 4% | 11µM* | -9% | 35
CS(=O)(=O)Nc1nnc(Cc2ccccc2)s1 | 0% | -8% | -24% | -100*
O=C(COc1ccccc1)Nc1ccccc1Cl | 3% | 1% | nt | nt
COc1ccc2ccccc2c1C1CC(=O)N2CN(Cc3ccco3)CSC2=C1C#N (centres undefined) | -11% | 22µM* | 7.9µM* | 3
Cc1nc(C)c(-c2csc(NCc3ccco3)n2)s1 | ? | -2% | -13% | 36
CCCCOC(=O)c1ccc(NC(=O)C(=O)NCc2ccccn2)cc1 | 2% | nt | nt | nt
COC(=O)c1ccc(C)c(-n2c(C)cc(C=O)c2C)c1 | 1% | 1.8µM* | -21% | -24
CCOC(=O)c1[nH]c(C)c(C(=O)OCC(=O)N2CC(=O)Nc3ccccc32)c1C | -1% | -15% | 16µM* | 6
Cc1ccc(C)n1-c1ccc(N(C)C)cc1 | 16µM* | ? | nt | nt
CCN(C(=O)Cn1c(=O)n2nc(CCn3nc(C)cc3C)nc2c2ccccc21)c1cccc(C)c1 | 2% | ? | -4% | 0
O=C(O)C1C2CC3C(OC(=O)C31)C2Cl (centres undefined) | -3% | 8% | -9% | -23
CCOc1ccc2nc(SC3CC(=O)N(c4ccccc4)C3=O)sc2c1 (centres undefined) | ? | 14µM* | -22% | 9
O=C(c1cccs1)N1CCN(C(=O)C2CCCO2)CC1 (centres undefined) | -2% | ? | -9% | -1
O=C(NCC1CCCO1)Nc1ccc2c(c1)OCO2 (centres undefined) | -2% | -2% | nt | nt
CC(/C=N/n1c(COc2ccccc2)n[nH]c1=S)=C\c1ccccc1 | -2% | ? | 5.6µM* | 80
COc1ccc(C(=O)N(Cc2ccco2)C(C(=O)NC2CCCC2)c2ccc(O)cc2)cc1OC (centres undefined) | 0% | 22µM* | -7% | 10
O=C(NC(=S)Nc1ccc(Cl)cc1)c1ccccc1 | 0% | 15µM* | nt | nt
SMILES | JMJD2E inh | ALDH1A1 inh | HPGD inh | PNC assembly inh
COC(=O)c1ccc(CNC(=O)COC(=O)CC23CC4CC(CC(Br)(C4)C2)C3)cc1 | 6% | 13µM* | -26% | ?
CC(=O)OC1CCC2(C)C(=CCC3C2CCC2(C)C3C[C@@H]3O[C@]32C(C)=O)C1 (some centres undefined) | 1% | 0% | -4% | nt
O=C(NCc1ccccc1Cl)c1ccc(Br)o1 | 9% | ? | nt | nt
N#Cc1ccc(CS(=O)(=O)c2nnnn2C2CCCCC2)cc1 | 7% | 3% | -2% | nt
c1ccc(-c2cn3nc(-c4ccccc4)cnc3n2)cc1 | -1% | -11% | -11% | ?
CN1C(=O)/C(=C/c2ccccc2OCc2ccccc2)NC1=S | -4% | ? | 11µM* | ?
